BioA inh = inhibitors of Mycobacterium tuberculosis BioA enzyme; purified M. tuberculosis BioA enzyme, plate reader; inhibition, % at 9.99 µM; actives 0.096% (n = 360,000); in the data active = inhibition above about 40%; inconclusive = no clear call, values can overlap the other calls
TcdB inh = blocks C. difficile toxin B glycohydrolase activity; TcdB glycohydrolase enzymatic assay, plate reader; actives 0.24% (n = 350,000); inhibition, % at 9.99 µM; P18177; AID 652162; in the data active = inhibition above about 10%
PfHsp40 rescue = compounds rescuing yeast from Plasmodium falciparum HSP40 toxicity. S. cerevisiae expressing PfHsp40, growth rescue, ATP luminescence. growth rescue, % at 12.5 µM. actives 0.68% (n = 340,000). AID 504582; in the data active = growth rescue above about 28%, passing the limit was not always enough; inconclusive = no clear call, values can overlap the other calls;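 also: yeast W303a lacking pdr1 and pdr3 grown in galactose medium; growth measured after three days at 30 °C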
FadD28 binding = M. tuberculosis FadD28 bisubstrate binding inhibition; inhibition, % at 12.5 µM; FadD28 bisubstrate probe binding, fluorescence polarization; AID 588549; actives 0.22% (n = 360,000); in the data active = inhibition above about 8.5%, passing the limit was not always enough; inconclusive = no clear call, values can overlap the other calls
PrP 5UTR inh = inhibition of PrP 5' UTR reporter expression; cell-based PrP 5' UTR mRNA reporter, plate reader; inhibition, % (test concentration not listed); actives 0.35% (n = 340,000); AID 488862; in the data active = inhibition above about 52%; also: 0 = median of the neutral control wells
Y pestis TopoI = Y. pestis Topo-I inhibition via cleavage products; Y. pestis Topo-I cleavage product accumulation, plate reader; activity, % at 10 µM; actives 0.064% (n = 360,000); AID 504884; in the data active = activity above about 50%, passing the limit was not always enough; inconclusive = no clear call, values can overlap the other calls
PrP UTR cherry = prion 5' UTR mRNA inhibition, cherry-pick retest | shares compounds with PrP 5UTR inh | cell-based prion protein 5' UTR reporter, plate reader | inhibition, % at 2.5 µM | actives 48% (n = 1,100) | AID 504592; in the data active = inhibition above about 54%; inconclusive = no clear call, values can overlap the other calls
An asterisk follows results filed as active; ? = inconclusive; nt = no result shown; ! = a repeat was not active. This is a sample that favours compounds with a hit; in the whole collection about 1.2% have one here.

SMILES	BioA inh	TcdB inh	PfHsp40 rescue	FadD28 binding	PrP 5UTR inh	Y pestis TopoI	PrP UTR cherry
COc1ccc(C2/C(=C(/O)c3ccc(Cl)cc3)C(=O)C(=O)N2CCN2CCOCC2)c(OC)c1 (stereo not given)	nt	nt	-1	1	63*	5	-9
COc1cc(-c2cc(=O)c3ccc(O)cc3o2)cc(OC)c1OC	0	-1	nt	-3	nt	-4	nt
COc1ccc2c(=O)cc(-c3cccnc3)oc2c1OC	-4	1	0	0	54*	-7	-5
CO[C@H]1CN(C)C(=O)c2cc(NC(=O)Nc3ccccc3)ccc2OC[C@H](C)N(C(=O)CC2CC2)C[C@@H]1C	-1	nt	nt	nt	nt	nt	nt
O=C(C[C@H]1CC[C@H]2[C@@H](COC[C@@H](O)CN2S(=O)(=O)c2ccccc2Cl)O1)N1CCC(Cc2ccccc2)CC1	5	1	nt	nt	nt	nt	nt
O=c1c2ccccc2nc(-c2ccccc2)n1-c1ccccc1O	4	2	0	-5	-22	-19	nt
COc1ccc(CC(=O)Oc2ccccc2C)cc1	1	1	0	-1	58*	6	-12
O=C(O)c1ccc(CSc2nnc(-c3ccncc3)n2CC2CCCO2)cc1 (stereo not given)	-3	nt	-1	-3	-13	2	nt
COc1ccc(NC(=O)N(C)C[C@H]2OCCCC[C@H](C)Oc3ccc(NC(=O)Nc4ccc5c(c4)OCO5)cc3C(=O)N([C@@H](C)CO)C[C@H]2C)cc1	nt	0	nt	nt	nt	nt	nt
CC(C)NC(=O)N1C[C@@H]2[C@H](c3ccccc31)[C@H](CO)N2Cc1ccccn1	-5	nt	nt	nt	nt	nt	nt
Cc1ccc(C(=O)Nc2ncc([N+](=O)[O-])s2)cc1	0	21*	6	2	71*	-6	73*
CN(C)CCNCCCNc1c2ccccc2nc2cccc([N+](=O)[O-])c12	nt	1	-1	0	95*	-17	98*
CCOC(=O)c1ccc(CNC(=O)CCC(=O)O)cc1	-5	nt	-1	0	67*	-3	-2
Cc1ccc(C(=O)O/N=C(\N)c2ccccn2)cc1C	0	0	-3	-1	87*	9	77*
O=C([C@H]1[C@H](CO)[C@H]2Cn3c(ccc(-c4ccc(F)cc4)c3=O)[C@H]2N1Cc1cocn1)N1CCOCC1	2	-3	nt	nt	nt	nt	nt
CO[C@@H](CN(C)Cc1nccs1)[C@@H](C)CN([C@@H](C)CO)S(=O)(=O)c1ccc(C)cc1	0	0	nt	nt	nt	nt	nt
CCN(CC)C(=O)CSc1nc2ccccc2c(=O)n1CCC(=O)N1CCN(c2ccccc2)CC1	nt	1	-2	-4	56*	0	1
CC(C)CCN(C(=S)Nc1cccc(F)c1)C1CCN(C(C)C)CC1	nt	2	1	-4	79*	-14	-19
Cc1cc(C)c(S(=O)(=O)Nc2ccc3c4c(cccc24)CC3)c(C)c1	-1	nt	2	-1	76*	-7	89*
CCCSc1ccc([C@H]2N[C@@](CC(C)C)(C(=O)OC)[C@H]3C(=O)N(C)C(=O)[C@@H]23)cc1	2	-1	-1	-5	-39	11	nt
Cc1noc(C)c1NC(=O)N(C)C[C@H]1OCCCC[C@H](C)Oc2ccc(NS(=O)(=O)c3c(C)noc3C)cc2C(=O)N([C@@H](C)CO)C[C@@H]1C	0	1	nt	nt	nt	nt	nt
Cn1cccc1/C=C(/C#N)c1ccc(F)cc1	3	0	1	0	80*	-2	-20
Cn1c(O)c(C=NC2CCCCC2)c(=O)[nH]c1=S	nt	-4	0	-4	53*	2	-21
COc1ccc(OC)c(N/C=C/C(=O)c2ccccc2)c1	-1	0	-1	0	81*	-5	61*
COCC#Cc1ccc([C@H]2[C@@H](CO)N3CCCCN(C(=O)Nc4cc(F)ccc4F)C[C@H]23)cc1	-2	0	nt	nt	nt	nt	nt
SMILES	BioA inh	TcdB inh	PfHsp40 rescue	FadD28 binding	PrP 5UTR inh	Y pestis TopoI	PrP UTR cherry
N#Cc1cnn(-c2ccccc2)c1NC(=O)CN1CCOCC1	-3	2	nt	0	nt	-6	nt
O=C(C1CCC1)N1CC2(C1)[C@H](c1ccccc1)[C@H](CO)N2CC1CCCC1	nt	-1	nt	nt	nt	nt	nt
CNC(=O)Oc1ccc(-c2cn3cc(C)ccc3n2)cc1	nt	3	-2	-2	57*	-1	54*
Cc1cccc(Cc2c(C)nc3nc(SCC(=O)NCc4ccco4)nn3c2C)c1	39	nt	2	-2	-21	24	nt
CCCNC(=O)N(C)C[C@@H]1Oc2ncc(-c3ccc(OC)cc3)cc2C(=O)N([C@@H](C)CO)C[C@@H]1C	0	-1	nt	nt	nt	nt	nt
CC(C)(C)C(=O)Nc1cc2nn(-c3ccccc3)nc2cc1Cl	-4	nt	1	-1	86*	-4	73*
O=C(OCCN1CCCCC1)C1(c2ccccc2)CCCC1	nt	0	-1	-1	-16	15	nt
COCC(=O)N1CC2(CCN(Cc3nccs3)CC2)c2c(n(C)c3cc(OC)ccc23)[C@@H]1CO	nt	-8	nt	nt	nt	nt	nt
CCC1CN2CCc3cc(OC)c(OC)cc3C2CC1CC1NCCc2c1[nH]c1ccc(O)cc21 (stereo not given)	nt	4	-1	-3	82*	-19	87*
Cc1ccc(NC(=O)Cn2cc(C(=O)C3CC3)c3ccccc32)c(C)c1	-1	2	0	-1	-3	76*	nt
CCOC(=O)c1cnn(-c2ccccc2)c1NC(=O)CN1CCOCC1	nt	1	0	-2	74*	0	-50
CC(=O)O[C@@]12CO[C@@H]1C[C@H](O)[C@@]1(C)C(=O)[C@H](O)C3=C(C)[C@@H](OC(=O)[C@H](O)[C@@H](NC(=O)c4ccccc4)c4ccccc4)C[C@@](O)([C@@H](OC(=O)c4ccccc4)C12)C3(C)C (stereo not given in full)	1	0	0	-3	1	25	nt
CCOC(=O)c1c(C)[nH]c(C2=NNC(=NC3CC3)SC2)c1C	nt	nt	0	2	71*	10	54*
CC[C@@]1(C(=O)OC)N[C@H](CN(C)C(=O)Nc2ccc(F)cc2)[C@@H]2C(=O)N(Cc3ccccc3)C(=O)[C@@H]21	0	0	1	1	70*	-6	-8
Cn1c(=N)n(CC(=O)c2ccc(Cl)c(Cl)c2)c2ccccc21	1	1	1	-4	61*	2	12
CCc1ccccc1NC(=O)CSc1nc2ccccc2nc1N1CCOCC1	-2	2	1	-1	58*	-4	-8
CCCNC(=O)N[C@H]1C=C[C@H](CC(=O)NC2CCCCC2)O[C@H]1CO	-3	1	nt	nt	nt	nt	nt
C[C@@H]1CCCCO[C@@H](CN(C)Cc2ccc3c(c2)OCO3)[C@@H](C)CN([C@@H](C)CO)C(=O)c2cc(NS(=O)(=O)c3ccc(F)cc3)ccc2O1	7	0	nt	nt	nt	nt	nt
CCCNC(=O)N1CCC2(CC1)CN(C(C)=O)[C@H](CO)c1[nH]c3cc(OC)ccc3c12	nt	2	nt	nt	nt	nt	nt
COc1cc(O)c(C(=O)O)c(-c2cc(O)c(O)cc2C)c1	0	-27	2	2	68*	3	-16

Compound activity (PubChem BioAssay)
